In experiment [1] the target is Nuclear receptor coactivator 1 (Homo sapiens) (UniProt Q15788). Briefly: SRC1 coactivator transcriptional activity inhibitors, confirmation, cell-based, luminescence, quadruplicate (AID 588820;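 active = mean inhibition above 46.68%, the untreated control wells mean plus 3 SD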;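 note: 0% = DMSO wells and 100% = gossypol 36 µM treated wells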). As to conditions: HEK293 GAL4-SRC1 luciferase reporter, at 3.6 µM, hits give high values. On the technique in general: Reporter assays use an easily measured gene product as a stand-in for the process of interest.
Sequence of Nuclear receptor coactivator 1 (Homo sapiens) (Q15788 whole entry, looked up, the tested form may be a part): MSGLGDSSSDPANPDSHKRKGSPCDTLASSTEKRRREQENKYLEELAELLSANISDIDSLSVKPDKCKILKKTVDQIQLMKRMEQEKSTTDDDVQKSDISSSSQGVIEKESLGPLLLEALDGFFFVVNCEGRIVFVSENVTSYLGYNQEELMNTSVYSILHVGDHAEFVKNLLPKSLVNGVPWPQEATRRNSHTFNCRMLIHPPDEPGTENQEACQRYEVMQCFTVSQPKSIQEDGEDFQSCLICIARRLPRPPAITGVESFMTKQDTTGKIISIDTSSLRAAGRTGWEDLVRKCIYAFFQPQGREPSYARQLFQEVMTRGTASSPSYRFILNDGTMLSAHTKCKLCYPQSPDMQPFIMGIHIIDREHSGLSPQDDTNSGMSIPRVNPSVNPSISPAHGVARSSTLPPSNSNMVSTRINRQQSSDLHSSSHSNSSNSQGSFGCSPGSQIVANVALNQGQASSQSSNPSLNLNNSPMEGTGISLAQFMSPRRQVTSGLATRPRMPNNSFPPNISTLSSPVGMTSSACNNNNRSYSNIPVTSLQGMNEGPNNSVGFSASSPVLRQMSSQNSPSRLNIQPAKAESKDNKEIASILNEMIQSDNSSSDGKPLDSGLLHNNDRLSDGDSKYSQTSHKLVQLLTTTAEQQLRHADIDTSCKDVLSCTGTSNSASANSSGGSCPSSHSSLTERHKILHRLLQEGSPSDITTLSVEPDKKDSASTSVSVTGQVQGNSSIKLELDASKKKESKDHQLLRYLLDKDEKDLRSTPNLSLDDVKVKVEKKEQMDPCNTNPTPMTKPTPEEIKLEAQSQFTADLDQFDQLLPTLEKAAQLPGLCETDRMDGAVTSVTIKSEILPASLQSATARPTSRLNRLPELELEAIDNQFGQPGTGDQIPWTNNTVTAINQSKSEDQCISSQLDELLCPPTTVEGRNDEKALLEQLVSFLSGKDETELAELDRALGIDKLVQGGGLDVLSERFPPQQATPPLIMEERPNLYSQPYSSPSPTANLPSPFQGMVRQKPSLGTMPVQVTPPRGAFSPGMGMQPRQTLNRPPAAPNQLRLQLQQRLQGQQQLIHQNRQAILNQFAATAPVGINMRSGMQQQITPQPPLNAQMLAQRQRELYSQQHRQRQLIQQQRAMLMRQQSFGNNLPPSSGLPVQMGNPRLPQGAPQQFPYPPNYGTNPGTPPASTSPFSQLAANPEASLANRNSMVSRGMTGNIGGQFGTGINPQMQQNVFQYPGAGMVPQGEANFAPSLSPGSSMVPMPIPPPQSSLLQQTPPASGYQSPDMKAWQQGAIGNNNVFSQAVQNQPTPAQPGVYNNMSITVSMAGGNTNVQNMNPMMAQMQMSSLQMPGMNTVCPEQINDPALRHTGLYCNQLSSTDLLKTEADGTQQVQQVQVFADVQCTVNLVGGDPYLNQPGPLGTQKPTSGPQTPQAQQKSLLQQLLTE

The nature of experiment [2]: VP16 transactivation inhibitors, counter-screen for SRC1 inhibitor project, cell-based, luminescence, high throughput (AID 588824). As to conditions: cell-based VP16 transactivation luciferase luminescence; at 3.6 µM; hits give high values.
The target of experiment [3] is Photoreceptor-specific nuclear receptor (Homo sapiens) (UniProt Q9Y5X4). The experiment in a line: NR2E3 agonist confirmation in cells, cell-based, luminescence, CHO-S two-hybrid (AID 624378;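 active = average inhibition above a cutoff equal to the mean inhibition of all tested compounds plus one SD, cut at about 70% in these data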;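 note: 0% = DMSO in NR2E3 cells and 100% = DMSO in cells lacking NR2E3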). The conditions noted are these: CHO-S mammalian two-hybrid NR2E3-NCOR, luciferase luminescence; at 3.98 µM; hits give high values.
Sequence of Photoreceptor-specific nuclear receptor (Homo sapiens) (Q9Y5X4 whole entry, looked up, the tested form may be a part): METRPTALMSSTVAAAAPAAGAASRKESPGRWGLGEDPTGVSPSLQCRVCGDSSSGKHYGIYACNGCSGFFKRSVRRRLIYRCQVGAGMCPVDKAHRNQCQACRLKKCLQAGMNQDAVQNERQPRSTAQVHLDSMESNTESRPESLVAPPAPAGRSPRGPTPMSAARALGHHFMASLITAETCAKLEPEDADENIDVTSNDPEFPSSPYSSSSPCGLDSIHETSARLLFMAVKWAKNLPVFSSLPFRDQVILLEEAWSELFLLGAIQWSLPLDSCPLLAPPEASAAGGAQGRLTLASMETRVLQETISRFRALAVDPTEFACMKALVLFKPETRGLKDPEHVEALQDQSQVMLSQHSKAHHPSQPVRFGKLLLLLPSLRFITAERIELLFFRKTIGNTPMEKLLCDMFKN
Experiment [4] in a line: GAL4-VP16 reporter modulators, confirmation, counter-screen for NR2E3 agonist project, cell-based, luminescence, CHO-S, high throughput (AID 624379;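 active = mean inhibition above a cutoff equal to the average over all tested compounds plus one standard deviation, cut at about 70% in these data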;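 note: luciferase from a UAS reporter driven by GAL4-VP16 transactivation; 0% = DMSO with VP16-transfected cells and 100% = DMSO with cells lacking VP16; higher means less reporter light so more repression of VP16 activity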). The conditions noted are these: CHO-S GAL4-VP16 luciferase reporter, at 3.98 µM, hits give high values. Background: A counterscreen serves to expose hits that act by an unwanted route or on another target.
Experiment [5] in a line: StAR promoter reporter inhibitors, counter-screen for LRH-1 inverse agonist project, cell-based, luminescence, high throughput (AID 651611; in the data active = inhibition above about 28%). As to conditions: StAR promoter luciferase reporter counterscreen, at 3.6 µM, hits give high values.
In experiment [6] the target is Nuclear receptor subfamily 5 group A member 2 (Homo sapiens) (UniProt O00482). The experiment in a line: LRH-1 (NR5A2) inverse agonists, retest, confirmation, cell-based, luminescence (AID 651613; in the data active = inhibition above about 42%;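 note: HEK293T cells co-transfected with LRH-1 and StAR promoter luciferase reporter; 0% = vehicle wells and 100% = parental cells lacking receptor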). The conditions noted are these: cell-based LRH-1 luciferase reporter, inverse agonism; at 3.6 µM; hits give high values.
Sequence of Nuclear receptor subfamily 5 group A member 2 (Homo sapiens) (O00482 whole entry, looked up): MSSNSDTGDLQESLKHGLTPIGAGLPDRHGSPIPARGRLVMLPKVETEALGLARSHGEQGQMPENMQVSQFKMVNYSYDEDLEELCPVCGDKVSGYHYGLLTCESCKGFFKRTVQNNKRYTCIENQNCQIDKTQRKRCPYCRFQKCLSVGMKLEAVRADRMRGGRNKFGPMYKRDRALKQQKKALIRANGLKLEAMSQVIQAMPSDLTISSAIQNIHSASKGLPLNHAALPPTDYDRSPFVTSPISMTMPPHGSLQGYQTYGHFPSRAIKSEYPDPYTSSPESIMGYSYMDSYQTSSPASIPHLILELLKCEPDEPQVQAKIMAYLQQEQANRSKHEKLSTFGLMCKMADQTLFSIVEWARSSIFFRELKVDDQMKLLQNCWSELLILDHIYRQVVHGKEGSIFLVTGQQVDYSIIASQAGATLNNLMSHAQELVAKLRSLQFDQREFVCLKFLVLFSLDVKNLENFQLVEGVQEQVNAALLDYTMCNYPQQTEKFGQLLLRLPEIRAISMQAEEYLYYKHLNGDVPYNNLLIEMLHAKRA
Experiment [7] concerns the target Steroidogenic factor 1 (Homo sapiens) (UniProt Q13285). The experiment in a line: SF1 (NR5A1) inverse agonists, counter-screen for LRH-1 inverse agonist project, cell-based, luminescence, high throughput (AID 651614; in the data active = inhibition above about 44%;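 note: cells cotransfected with StAR promoter reporter and SF1 expression vector; 0% = vehicle on cells with receptor and 100% = vehicle on cells lacking receptor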). As to conditions: cell-based SF1 luciferase reporter, at 3.6 µM, hits give high values.
A short description of experiment [8]: VP16 transactivation reporter inhibitors, counter-screen for LRH-1 inverse agonist project, cell-based, luminescence, high throughput (AID 651615; in the data active = inhibition above about 33%). The conditions noted are these: Gal4-VP16 luciferase reporter cells, at 3.6 µM, hits give high values.
A short description of experiment [9]: Gal4-VP16 luciferase reporter inhibitors, counter-screen for COUP-TFII antagonist project, cell-based, luminescence, HEK293 (AID 687007; in the data active = inhibition above about 13%). As to conditions: at 8.5 µM, hits give high values.
In experiment [10] the target is COUP transcription factor 2 (Homo sapiens) (UniProt P24468). Briefly: NR2F2 transcriptional activity inhibitors, confirmation, cell-based, luciferase reporter, HEK293, triplicate (AID 687008;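 active = mean inhibition over three repeats above a set limit taken from the earlier primary screen, cut at about 38% in these data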;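 note: 100% = cells given the luciferase reporter alone without the COUP-TF2 vector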). The conditions noted are these: HEK293 NGFI-A luciferase reporter, luminescence; at 8.5 µM; hits give high values.
Sequence of COUP transcription factor 2 (Homo sapiens) (P24468 whole entry, looked up): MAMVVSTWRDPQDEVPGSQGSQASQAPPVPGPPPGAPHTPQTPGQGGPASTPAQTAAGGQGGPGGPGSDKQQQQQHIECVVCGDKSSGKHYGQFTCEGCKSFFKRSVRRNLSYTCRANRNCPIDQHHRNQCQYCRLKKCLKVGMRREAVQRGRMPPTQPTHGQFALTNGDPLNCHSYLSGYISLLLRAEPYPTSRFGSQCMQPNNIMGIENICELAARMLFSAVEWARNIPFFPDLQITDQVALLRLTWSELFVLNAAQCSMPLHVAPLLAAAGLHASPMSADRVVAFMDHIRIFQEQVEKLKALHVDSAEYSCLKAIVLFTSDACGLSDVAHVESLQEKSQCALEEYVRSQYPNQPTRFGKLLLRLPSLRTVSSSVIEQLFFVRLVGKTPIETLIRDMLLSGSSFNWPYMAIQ

A number with no mark means an inactive call. Some of the results follow. Active and inactive are the calls of the source. Cut-off read from the data, not from the text of the source, unless noted: active = inhibition above about 25%; inactive = the rest.

Sequence of Steroidogenic factor 1 (Homo sapiens) (Q13285 whole entry, looked up, the tested form may be a part): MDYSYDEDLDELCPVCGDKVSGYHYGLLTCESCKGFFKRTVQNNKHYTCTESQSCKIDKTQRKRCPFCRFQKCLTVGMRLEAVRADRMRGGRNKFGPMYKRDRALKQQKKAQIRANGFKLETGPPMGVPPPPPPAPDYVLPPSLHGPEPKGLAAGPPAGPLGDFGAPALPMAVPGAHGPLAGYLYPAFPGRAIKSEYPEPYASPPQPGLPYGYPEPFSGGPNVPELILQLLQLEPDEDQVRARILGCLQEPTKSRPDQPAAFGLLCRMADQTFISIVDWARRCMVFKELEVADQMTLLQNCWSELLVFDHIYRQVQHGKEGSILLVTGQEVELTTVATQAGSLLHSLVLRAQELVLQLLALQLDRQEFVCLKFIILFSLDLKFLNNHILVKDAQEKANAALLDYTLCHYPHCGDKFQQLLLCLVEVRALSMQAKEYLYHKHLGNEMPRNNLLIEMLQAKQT

As for `CCN(C(=O)c1ccc(S(=O)(=O)N2CCC(C)CC2)cc1)C1CCS(=O)(=O)C1` (stereo not given), the inhibition (usually the drop in the measured response relative to a control, in per cent) is -0.29% in experiment [1] and 2.08% in experiment [2].

On to `CCCOc1ccc(Cc2c(Cl)nc(SC)nc2NC)cc1`, for which the inhibition in [1] was -9.8%; in experiment [2], 24.6%; in experiment [3] it was 94.6% (active); in experiment [4], 85.9% (active); in [5], 4.85%; in [6], 54.9% (active). In addition, the inhibition in experiment [7] is 55.9% (active); in [8], 35.5% (active); in experiment [9], 2.67%; in experiment [10] it was 44.7% (active).

As for `Cc1ccc(N2C(N)=C(C#N)C3(C(=O)N(C)c4ccccc43)C3=C2CC(C)(C)CC3=O)cc1Cl` (stereo not given), the inhibition in experiment [1] is 3.57%; in experiment [2] it was 14.7%.

Turning to `CN1CCN(c2ccc(CNS(=O)(=O)Cc3cccc(C(F)(F)F)c3)cc2)CC1`, the inhibition is -13.6% in experiment [1]; 26.4% (active) in experiment [2]; 15.4% in [5]; 69.8% (active) in [6]; 68.1% (active) in experiment [7]; 40.1% (active) in experiment [8].

As to `Oc1c(C(Nc2nc3ccccc3s2)c2ccco2)ccc2cccnc12` (stereo not given), the inhibition was 28.4% in [1] and 29.8% (active) in experiment [2].

In the case of `CCOC(=O)C1=C(COC(=O)Cc2ccc(Br)cc2)NC(=O)NC1C` (stereo not given), the inhibition was -7.28% in experiment [1] and -12.6% in experiment [2].

`CC(=O)Nc1ccc(Nc2c3ccccc3nc3ccccc23)cc1`: the inhibition in experiment [1] was 22.8%; in [2], 39.4% (active); in experiment [5], 62.5% (active); in experiment [6] it was 106% (active); in [7], 69.6% (active); in experiment [8], 72.8% (active).

With `Cc1ccc(C#CC[N+]2(CC#Cc3ccc(C)cc3)CCCCC2)cc1`, the inhibition in experiment [1] is 32.6%; in experiment [2], 36.3% (active); in experiment [5], 40.5% (active); in [6] it was 74.2% (active); in [7] it was 65.3% (active); in experiment [8], 67.5% (active).

In the case of `CN(C)c1ccc(Sc2ccc3nc(N)nc(N)c3c2)cc1`, the inhibition in experiment [1] was 14.5%; in [2], 27.5% (active); in [5], 60.9% (active); in experiment [6], 107% (active); in [7], 61.6% (active); in experiment [8], 80.2% (active).

Consider `CCN(CC)S(=O)(=O)c1cc(NC(=O)CNc2cccc(S(=O)(=O)N3CCCC3)c2)ccc1C`, for which the inhibition in [1] is -4.32%; in experiment [2], 32.8% (active); in [5], 21.6%; in [6], 61.7% (active); in [7] it was 54.9% (active); in experiment [8], 49.1% (active).

Regarding `CCNc1nc(NC(C)(C)C)nc(N2CCCCC2)n1`, the inhibition is 8.01% in experiment [1] and 12.6% in [2].

Take `COc1ccccc1NS(=O)(=O)c1cccc(C(=O)NC2CCN(Cc3ccccc3)CC2)c1`: the inhibition in experiment [1] is -19.5%; in experiment [2], 26.4% (active); in experiment [5], 26.2%; in experiment [6], 60.4% (active); in experiment [7] it was 65.3% (active); in [8], 48.3% (active).

As to `Cc1cccc(-n2c(CNC(=O)c3ccccc3)nnc2SCC(=O)Nc2nccs2)c1`, the inhibition is -8.14% in [1]; 4.71% in [2]; 10.2% in [5]; 10.1% in [6]; 17.1% in experiment [7]; 3.06% in experiment [8].

Regarding `NC(=O)[C@H]1CC2(CC(c3cccc(NC(=O)COc4ccc(Cl)cc4)c3)=NO2)CN1C(=O)Cc1ccc([N+](=O)[O-])cc1` (stereo not given in full), the inhibition in [1] was 8.04%; in experiment [2] it was 39.5% (active); in experiment [5] it was 13.5%; in [6] it was 55.8% (active); in [7] it was 50.3% (active); in experiment [8] it was 52.5% (active).

`Cc1ccccc1-c1ccc(CN2C(C)C(=O)N(Cc3cn(Cc4ccco4)nn3)CCS2(=O)=O)cc1` (stereo not given): the inhibition is 7.13% in experiment [1] and 6.95% in experiment [2].

Take `O=C(N/N=C/c1ccc(O)cc1)c1ccc(COc2cc(Cl)ccc2Cl)o1`: the inhibition in experiment [1] was -2.22%; in experiment [2], 30.3% (active); in experiment [5], 22.3%; in [6], 42.3% (active); in [7], 47.1% (active); in [8], 57.9% (active).

As for `COc1cccc(-c2cc(C(=O)Nc3cc(C)n(Cc4ccc(Cl)cc4)n3)no2)c1`, the results for the inhibition in experiment [1] and in [2] were 1.04% and 18.9%, respectively.

Turning to `NS(=O)(=O)c1ccc(N=Nc2c(O)[nH]c3ccc(Br)cc23)cc1`, the inhibition is 8.56% in experiment [1]; 5.38% in [2]; 38.4% (active) in [5]; 23.4% in experiment [6]; 30.4% in [7]; 8.51% in [8].

With `O=C(NCc1ccccc1)c1cccc(NC(=O)c2ccccc2)c1`, the inhibition was -0.73% in [1]; 39.8% (active) in experiment [2]; 32.8% (active) in experiment [5]; 52.4% (active) in experiment [6]; 59.2% (active) in [7]; 62% (active) in experiment [8].

Take `Cc1cc2[nH]c3c(c[n+](C)c4ccccc34)c2cc1C`: the inhibition was 20.9% in experiment [1]; 47.8% (active) in experiment [2]; 41.7% (active) in experiment [5]; 100% (active) in experiment [6]; 66.4% (active) in [7]; 84.2% (active) in experiment [8].

On to `COc1ccc(NC(=O)C2Cc3c(-c4ccc5c(c4)OCO5)ccnc3O2)cc1OC` (stereo not given), for which the inhibition in experiment [1] was 0.9%; in [2], 34% (active); in experiment [5] it was 27.9% (active); in experiment [6] it was 53.5% (active); in [7] it was 61.1% (active); in [8], 43.5% (active).

As for `Cc1nc2ccc(NC(=O)c3cc(S(=O)(=O)N(C)c4ccccc4)ccc3Cl)cc2s1`, the inhibition in experiment [1] is -5.16%; in experiment [2] it was 33.7% (active); in experiment [5], 30.4% (active); in experiment [6], 57.5% (active); in experiment [7], 59.5% (active); in experiment [8], 47.6% (active).

Regarding `O=C(Nc1nonc1NC(=O)c1cccs1)c1cccs1`, the inhibition in experiment [1] is -7.76%; in [2], 21.9%; in experiment [5], 30.2% (active); in [6], 64.1% (active); in [7], 66% (active); in [8], 52.7% (active).

`CC1(c2ccc3ccccc3c2)NC(=O)N(CC(=O)N2CCN(Cc3ccccc3)CC2)C1=O` (stereo not given): the inhibition in experiment [1] was -20.6%; in [2], 37.1% (active); in [5], 12.2%; in experiment [6] it was 55.8% (active); in [7], 58% (active); in experiment [8] it was 48.8% (active).

(Values after PubChem BioAssay.)
